Screens: PubChem BioAssay, National Center for Advancing Translational Sciences (NCATS)
This is a sample that favours compounds with a hit; in the whole collection about 2.4% have one here.
D2 PAM-1 – Beta-Arrestin HTS for Positive Allosteric Modulators of the Human D2 Dopamine Receptor: Potentiators; D(2) dopamine receptor (Homo sapiens), P14416; DiscoveRx D2 beta-arrestin cells, luminescence, 90 min; 100% = 57 uM dopamine signal; potentiation, % (test concentration not listed); 0.23% of 360,000 active; AID 624464, 2012; in the data active means potentiation above about 50%
Target sequence (P14416 whole entry, looked up): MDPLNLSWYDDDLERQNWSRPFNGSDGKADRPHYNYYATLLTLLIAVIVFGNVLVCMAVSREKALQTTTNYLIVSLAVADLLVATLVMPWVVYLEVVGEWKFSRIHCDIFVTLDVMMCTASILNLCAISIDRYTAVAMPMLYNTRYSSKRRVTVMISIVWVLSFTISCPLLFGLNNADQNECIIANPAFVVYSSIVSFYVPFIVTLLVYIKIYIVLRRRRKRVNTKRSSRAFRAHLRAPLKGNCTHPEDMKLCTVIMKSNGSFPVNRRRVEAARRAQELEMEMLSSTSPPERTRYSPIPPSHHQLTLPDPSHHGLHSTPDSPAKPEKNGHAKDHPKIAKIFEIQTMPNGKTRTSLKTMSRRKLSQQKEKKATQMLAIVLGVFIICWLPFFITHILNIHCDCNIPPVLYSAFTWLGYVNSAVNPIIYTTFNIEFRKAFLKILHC
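PathHunter D2 cells, attached overnight at 37 deg C, received compound in DMSO plus dopamine at EC20 (50 nM final) for 90 min at 37 deg C. Beta-arrestin recruitment was read as luminescence after 1 h with detection reagent at ambient temperature.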
D2 ag-1 – HTS Assay for Allosteric Agonists of the Human D2 Dopamine Receptor: Primary Screen for Agonists | activation, % at 2 µM | 0.53% of 340,000 active | HEK293 T-REx D2 cells, calcium flux agonist mode | D(2) dopamine receptor (Homo sapiens), P14416;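 active means activation over 3 SD above normal in the single-dose calcium agonist read, cut at about 30% in these data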; further: 0% is about no effect
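Calcium-flux readout, 1 cycle/sec over 180 s following compound pin transfer, in inducible HEK293 Trex D2 cells (force-coupled); dopamine controls included. Positive calcium responses during this window marked compounds as potential agonists.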
D2 ag-2 – Beta-Arrestin HTS for Positive Allosteric Modulators of the Human D2 Dopamine Receptor: Agonists; activation, % (test concentration not listed); 0.084% of 360,000 active; D(2) dopamine receptor (Homo sapiens), P14416; DiscoveRx PathHunter D2 beta-arrestin, luminescence, 90 min; 100% = 57 uM dopamine signal; in the data active means activation above about 40%
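DiscoveRx PathHunter D2 beta-arrestin cells (2,100/well) attached overnight, then compound-stimulated 90 min at 37 C in HBSS/10 mM HEPES/0.1% Tween-20 buffer; beta-galactosidase complementation read by luminescence after 1 h at ambient temperature. Dopamine 57 uM final (EC100) as control.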
D2 antagonist – HTS Assay for Allosteric Antagonists of the Human D2 Dopamine Receptor: Primary Screen for Antagonists; D(2) dopamine receptor (Homo sapiens), P14416; HEK293 TREx D2 cells, calcium flux, dopamine EC80; inhibition, % at 10 µM; 2% of 340,000 active; AID 485344, 2010; in the data active means inhibition above about 30%; inactive means below that, where a call was filed; further: 0% is about no effect
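Dopamine at EC80 is the agonist stimulus; test compounds precede it by 180 s. Calcium flux read kinetically in a force-coupled, inducible HEK293 T-REx D2 cell line.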
D2 PAM-2 – HTS Assay for Positive Allosteric Modulators of the Human D2 Dopamine Receptor: Primary Screen for Potentiators; potentiation, % at 10 µM; AID 485347, 2010; HEK293 T-REx D2, calcium flux, EC20 dopamine potentiation; 0.34% of 340,000 active;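 active means potentiation over 3 SD above the plate norm, cut at about 30% in these data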; further: 0% is about no effect
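Potentiation of an EC20 dopamine calcium response is measured in a force-coupled, tetracycline-inducible Hek293 Trex D2 line. Compound-only kinetic reads over 180 s flag agonists before dopamine addition.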
Numbers without * were called inactive; . = not tested or not shown.

SMILES | D2 PAM-1 | D2 ag-1 | D2 ag-2 | D2 antagonist | D2 PAM-2
Cc1cc(C(=O)N2CCc3ccccc32)n(-c2ccccc2)n1 | 6.9 | 1.9 | -7.2 | 37.1* | 5.2
N/C(Cc1ccc([N+](=O)[O-])cc1)=N\OC(=O)c1ccc([N+](=O)[O-])cc1 | 61.5* | 0.0 | 42.4* | -1.3 | 11.6
CCCCOc1ccccc1Cn1c(=O)oc2ccc(C)cc21 | -4.2 | 0.6 | 0.9 | 31.4* | 6.7
O=C(CSc1nc2ccccc2o1)Nc1nc(-c2ccccc2)cs1 | -12.6 | -0.6 | -2.6 | 30.0* | -21.2
COc1ccc(N2CCN(C(=O)CCS(=O)(=O)c3ccc(OC)cc3)CC2)cc1 | -3.7 | 0.1 | 0.3 | -10.3 | 31.6*
CC(=O)C1=C(c2ccc(Cl)c(Cl)c2)N(C(C)=O)n2cnnc2S1 | . | -0.8 | . | . | 9.2
Cc1cccc(CN2CCN(c3ccccn3)CC2)c1 | 91.5* | . | 46.1* | . | .
CO/N=C/NC(=O)NOCc1ccc(Cl)cc1Cl | 11.7 | 0.6 | 1.6 | 27.3 | 10.5
O=C1N(Cc2ccccc2Cl)c2ccccc2C1(O)c1c[nH]c2ccccc12 (configuration not stated) | . | 0.6 | . | . | 16.9
Cc1ccc(NC(=O)C2(C)Cc3ccccc3C(=O)O2)c(C)c1 (configuration not stated) | . | -0.2 | . | . | 2.6
O=C1CSC2(C(=O)N(Cc3ccccc3F)c3ccccc32)N1c1cccc(C(F)(F)F)c1 (configuration not stated) | . | -0.2 | . | . | 1.6
Cc1ccc(CCNC(=O)CCNS(=O)(=O)c2ccc3c(c2)oc(=O)n3C)cc1 | -0.2 | -0.1 | -3.1 | . | -10.8
Cc1ccc(Cl)cc1NC(=O)c1oc2ccc(S(=O)(=O)N(C)C3CCCCC3)cc2c1C | . | 0.9 | . | . | -14.3
CC(=O)Nc1cc(C(=O)NCc2ccc(C)cc2)ccc1Sc1ccc(C)cc1 | . | 0.9 | . | . | 9.7
Cc1cccc(N(C)S(=O)(=O)c2nnc(NC(=O)C(C)(C)C)s2)c1 | . | -1.0 | . | . | 10.5
S=C(Nc1cccc(Cl)c1Cl)NC1CCN(Cc2ccccc2)CC1 | -38.8 | 0.9 | -3.4 | 71.1* | -18.3
COc1cc(/C=N/Nc2nc(C)cc(C)n2)ccc1OC(=O)c1ccco1 | -9.5 | -0.5 | 2.1 | -1.7 | 8.5
O=C1c2cccc3c([N+](=O)[O-])ccc(c23)C(=O)N1O | 4.0 | -0.2 | 41.7* | 26.7 | -1.8
CCOC(=O)C(Cc1cc(C(C)=O)ccc1OCC)C(=O)OCC | -24.0 | 0.2 | -9.5 | 13.6 | -0.6
[O-][n+]1onc2c3cc(-c4ccccc4)nnc3ccc21 | 52.7* | -1.2 | 7.6 | -23.2 | 3.0
CCOCC(=O)Nc1ccc(OCc2ccccc2)cc1 | -0.9 | -0.5 | -6.5 | 0.9 | 1.4
OC(COc1c(F)cc(Br)cc1F)CN1CCc2ccccc2C1 (configuration not stated) | -77.4 | -0.6 | -3.4 | 64.8* | -33.1
COc1ccccc1-c1oc2ccccc2c1C#CC(C)(C)O | -7.2 | 0.4 | -1.9 | 52.4* | -18.1
COc1ccc(C(=O)N2CCN(S(=O)(=O)c3ccc(F)cc3)CC2)cc1OC | -2.2 | 0.1 | 7.3 | 39.1* | -0.3
Cc1c(C(=O)OCCOc2ccccc2)[nH]c2c1C(=O)CC(c1ccccc1Cl)C2 (configuration not stated) | . | 1.6 | . | . | .
CCOC(=O)c1c(NC(=O)C(C)Sc2cn(CCNC(=O)c3c(F)cccc3F)c3ccccc23)sc2c1CCC2 (configuration not stated) | . | 0.4 | . | . | -3.6
Cc1ccccc1Cn1c(C)c(CNCCCc2ccccc2)c(C(=O)O)c1C | . | -0.5 | . | . | 1.1
CC(=O)Nc1ccc(S(=O)(=O)NCc2cccn2Cc2cccc(C)c2)cc1 | . | 0.4 | . | . | 0.1
